The record followed here is PubChem BioAssay (NCATS).

Usually viability stands for a read-out of living cells in per cent, often relative to untreated cells.

Molecules are shown by their SMILES. Inconclusive results are not listed. Unmarked numbers belong to inactive results. The source made the active and inactive calls. Calls come from the whole dose curve; as a rule, active = well fitted curve in the direction sought with a large enough effect; inconclusive = small, poorly fitted or top-dose-only effect, or another doubt; inactive = no such curve, though single readings can be large; an effect the other way counts as inactive or inconclusive.

Test [1] in a line: BET inhibitor-based combinations targeting novel dependencies in MECOM-rearranged (r) AML: SET-2 cell line (AID 2202231).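 For viability: plate controls were DMSO treated cells for no effect and wells without cells for full effect.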 Note: nearly all actives have a fitted effect of over 35% in size. To be noted: SET-2 AML cells viability, CellTiter-Glo luminescence, 48 h; viability: hits give low values, concentration not given here. An outline of the steps:
(§1)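 Viability of cells (500 per well) is scored by luminescent CellTiter-Glo at 48 hr post-dosing. Eleven-point titrations are normalized to DMSO and empty controls and reduced to AUC values.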
In general terms: Cellular ATP, detected with luciferase, serves as a proxy for viable cell number.

Test [2] is described as follows: BET inhibitor-based combinations targeting novel dependencies in MECOM-rearranged (r) AML: OCI-AML3 cell line (AID 2202232). Note: nearly all actives have a fitted effect of over 35% in size. To be noted: Potency: OCI-AML3 viability. An outline of the steps:
as §1

The nature of test [3]: BET inhibitor-based combinations targeting novel dependencies in MECOM-rearranged (r) AML: MV-4-11 cell line (AID 2202233). Note: nearly all actives have a fitted effect of over 45% in size. The method, boiled down: (§2)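 Using pin-tool transfer, drugs were added in 11 doses to cells (500/well), incubated 48 hr, and assessed with CellTiter-Glo. Z-AUC is a mean-centring transformation applied separately to each screened line.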
Test [4] in a line: BET inhibitor-based combinations targeting novel dependencies in MECOM-rearranged (r) AML: HNT-34 cell line (AID 2202234). Note: nearly all actives have a fitted effect of over 35% in size. An outline of the steps: as §2
The nature of test [5]: BET inhibitor-based combinations targeting novel dependencies in MECOM-rearranged (r) AML: UCSD-AML1 cell line (AID 2202235). Note: nearly all actives have a fitted effect of over 40% in size. The method, boiled down:
as §2

Test [6] in a line: BET inhibitor-based combinations targeting novel dependencies in MECOM-rearranged (r) AML: AML-194 cell line (AID 2202237; note: nearly all actives have a fitted effect of over 40% in size). An outline of the steps: as §1
The nature of test [7]: BET inhibitor-based combinations targeting novel dependencies in MECOM-rearranged (r) AML: AML-191 cell line (AID 2202236; note: nearly all actives have a fitted effect of over 35% in size). An outline of the steps: as §1
Potency is the fitted concentration of half-maximal effect.

On to `O=C(NOCCO)c1ccc2cncn2c1Nc1ccc(I)cc1F`, for which the Potency was 18.6 µM (active) in test [1]; 0.0934 µM (active) in test [2]; 0.742 µM (active) in test [3]; 0.525 µM (active) in test [4]; 1.32 µM (active) in test [5]; 1.66 µM (active) in test [6].

Take `Nc1nc(=S)c2[nH]cnc2[nH]1`: the Potency in test [1] was 0.742 µM (active); in test [2] it was 0.417 µM (active); in test [3] it was 0.296 µM (active); in test [4], 3.32 µM (active); in test [5], 2.95 µM (active); in test [6], 3.72 µM (active).

Take `N#Cc1c(N(CC(=O)O)CC(=O)O)sc(C(=O)O)c1CC(=O)O`: the viability in test [1] was 117%. Further, the Potency entry in test [2], in test [3], in test [4], in test [5], in test [7] and in test [6] was “inactive” in each case.

Take `CC(C)c1ccc(Cn2ccc3c4c(N)nc(NC5CC5)nc4ccc32)cc1`: the Potency is 0.468 µM (active) in test [1]; 1.48 µM (active) in test [2]; 2.09 µM (active) in test [3]; 1.32 µM (active) in test [4]; 1.32 µM (active) in test [5]; 1.32 µM (active) in test [7]. Besides, the Potency in test [6] is 1.48 µM (active).

Consider `CC[C@@]1(O)C(=O)OCc2c1cc1n(c2=O)Cc2c-1nc1ccccc1c2CCNC(C)C`, for which the Potency is 0.0166 µM (active) in test [1]; 0.0047 µM (active) in test [2]; 0.0042 µM (active) in test [3]; 0.0037 µM (active) in test [4]; 0.0074 µM (active) in test [5]; 0.0132 µM (active) in test [6].

Turning to `C/C=C/C/C=C/CCC(=O)[C@H]1O[C@H]1C(N)=O`, the Potency was 20.9 µM (active) in test [1]; 11.8 µM (active) in test [2]; 20.9 µM (active) in test [3]; 14.8 µM (active) in test [4]; 20.9 µM (active) in test [5]; 26.3 µM (active) in test [6].

Turning to `C[C@@H]1[C@H](O)[C@@H](C)/C=C/C=C/C=C/C=C/C=C/C=C/C=C/[C@H](O[C@@H]2O[C@H](C)[C@@H](O)[C@H](N)[C@@H]2O)C[C@@H]2O[C@](O)(C[C@@H](O)C[C@@H](O)[C@H](O)CC[C@@H](O)C[C@@H](O)CC(=O)O[C@H]1C)C[C@H](O)[C@H]2C(=O)O`, the viability in test [1] is 112%. The Potency entry in test [2], in test [4], in test [5], in test [7] and in test [6] was “inactive” in each case. For the same compound, the Potency in test [3] was 23.5 µM (active).

For `COc1ccc(-c2oc3c(CC=C(C)C)c(OC4O[C@H](CO)[C@@H](O)[C@H](O)[C@H]4O)cc(O)c3c(=O)c2OC2O[C@@H](C)[C@H](O)[C@@H](O)[C@H]2O)cc1` (stereo partly specified), the viability in test [1] was 116%. Besides, the Potency entry in test [2], in test [3], in test [4], in test [5] and in test [6] was “inactive” throughout.

For the compound `CN1N=C(N)c2cn([C@@H]3O[C@H](COP(=O)(O)O)[C@@H](O)[C@@H]3O)c3ncnc1c23`, the Potency in test [1] was 2.63 µM (active); in test [2], 1.32 µM (active); in test [3] it was 0.525 µM (active); in test [4], 0.468 µM (active); in test [5], 1.18 µM (active); in test [6], 1.66 µM (active).

On to `Cc1nc2ccc(CN(C)c3ccc(C(=O)N[C@@H](CCC(=O)O)C(=O)O)s3)cc2c(=O)[nH]1`, for which the Potency in test [1] was 0.0468 µM (active); in test [2], 0.0468 µM (active); in test [3], 0.0468 µM (active); in test [5] it was 0.0468 µM (active); in test [6], 0.332 µM (active). Moreover, the Potency result in test [4] was “inactive”.

For the compound `C=CC[N+]1([C@H]2C[C@H]3[C@@H]4CC[C@H]5C[C@H](O)[C@@H](N6CCOCC6)C[C@]5(C)[C@H]4CC[C@]3(C)[C@H]2OC(C)=O)CCCC1`, the viability in test [1] was 115%. Also, the Potency result in test [2], in test [3], in test [4], in test [5] and in test [6] was “inactive” throughout.

For `Cc1ccc(-n2[nH]c(C)c(N=Nc3cccc(-c4cccc(C(=O)O)c4)c3O)c2=O)cc1C`, the viability in test [1] is 109%. For the same compound, the Potency entry in test [2], in test [3], in test [4], in test [5] and in test [6] was “inactive” in each case.

For the compound `CC(C)(C)OC(=O)Nc1ccc(-c2cc(C(=O)NCCCCCCC(=O)NO)no2)cc1`, the Potency is 2.95 µM (active) in test [1]; 2.63 µM (active) in test [2]; 1.66 µM (active) in test [3]; 2.35 µM (active) in test [4]; 3.72 µM (active) in test [5]; 2.63 µM (active) in test [7]. In addition, the Potency in test [6] is 3.32 µM (active).

On to `CO[C@@H]1[C@@H](O)[C@H](O)[C@@H](n2c3c(Cl)cccc3c3c4c(c5c6cccc(Cl)c6[nH]c5c32)C(=O)NC4=O)O[C@H]1CO`, for which the Potency was 1.32 µM (active) in test [1]; 1.32 µM (active) in test [2]; 0.934 µM (active) in test [3]; 0.59 µM (active) in test [4]; 1.05 µM (active) in test [5]; 2.35 µM (active) in test [7]. Besides, in test [6], the Potency was 1.32 µM (active).

As for `CC1(C)CC[C@]2(C(=O)O)CC[C@]3(C)C(=CC[C@@H]4[C@@]5(C)C[C@@H](O)[C@H](O)C(C)(C)[C@@H]5CC[C@]43C)[C@@H]2C1`, the viability in test [1] was 102%. Moreover, the Potency entry in test [2], in test [3], in test [4], in test [5], in test [7] and in test [6] was “inactive” in each case.

Regarding `COC(=O)c1ccc([C@H]2c3[nH]c4ccccc4c3C[C@H](C(=O)OC)N2C(=O)CCl)cc1`, the Potency in test [1] is 0.0934 µM (active); in test [2] it was 0.105 µM (active); in test [3], 0.833 µM (active); in test [4], 0.0934 µM (active); in test [5], 0.166 µM (active); in test [6] it was 0.105 µM (active).

`C[C@@H](O)[C@@H]1NC(=O)[C@H](CCCCN)NC(=O)[C@@H](Cc2c[nH]c3ccccc23)NC(=O)[C@H](Cc2ccccc2)NC(=O)[C@@H](NC(=O)[C@H](N)Cc2ccccc2)CSSC[C@@H](C(=O)N[C@H](CO)[C@@H](C)O)NC1=O`: the viability in test [1] was 114%. The Potency result in test [2], in test [3], in test [4], in test [5], in test [7] and in test [6] was “inactive” each time.

As to `C=CCNc1c(O)cc2c(O)c1C[C@@H](C)C[C@H](OC)[C@H](O)[C@@H](C)/C=C(/C)[C@H](OC(N)=O)[C@@H](OC)/C=C\C=C(\C)C(=O)N2`, the Potency is 4.68 µM (active) in test [1]; 0.742 µM (active) in test [2]; 0.148 µM (active) in test [3]; 4.17 µM (active) in test [4]; 1.32 µM (active) in test [5]; 5.9 µM (active) in test [7]. Moreover, in test [6], the Potency is 3.32 µM (active).
